The values below come from PubChem BioAssay (NCI).

A short description of test [1]: NCI Yeast Anticancer Drug Screen. Data for the rad50 strain (AID 155).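 Further: 0% = growth of vehicle-only cultures of the same strain.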 The following applies: S. cerevisiae rad50 strain growth inhibition, stronger effect = higher value. In outline:
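Relative growth inhibition (compound vs vehicle) was measured in yeast with a defined repair-gene alteration.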

The nature of test [2]: NCI Yeast Anticancer Drug Screen. Data for the mec2-1 strain (AID 157). The following applies: S. cerevisiae mec2-1 strain, stronger effect = higher value. In outline: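 Yeast mec2-1 mutant treated with compound. Readout: growth inhibition vs vehicle controls.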
A short description of test [3]: NCI Yeast Anticancer Drug Screen. Data for the sgs1 mgt1 strain (AID 161).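 Further: 0% = growth of cultures given vehicle only.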 The following applies: S. cerevisiae sgs1 mgt1 strain, stronger effect = higher value. In outline:
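Inhibition of yeast growth, normalised to vehicle-treated controls, is reported for a strain bearing genetic alterations in DNA damage repair.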

The nature of test [4]: NCI Yeast Anticancer Drug Screen. Data for the cln2 rad14 strain (AID 165).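 Further: 0% = growth equal to vehicle treated cultures.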 The following applies: S. cerevisiae cln2 rad14 strain, stronger effect = higher value. In outline:
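cln2 rad14 yeast strain; compound exposure; growth inhibition read vs vehicle controls.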

Test [5] is described as follows: NCI Yeast Anticancer Drug Screen. Data for the bub3 strain (AID 167). The following applies: S. cerevisiae bub3 mutant strain, stronger effect = higher value. In outline:
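Screening used yeast with an engineered genetic alteration affecting cell cycle control. Compound-exposed cultures were compared with vehicle cultures, and reduced growth was taken as inhibition.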

Test [6] is described as follows: NCI Yeast Anticancer Drug Screen. Data for the mlh1 rad18 strain (AID 175). Conditions: S. cerevisiae mlh1 rad18 strain growth inhibition, stronger effect = higher value. In outline:
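Yeast w/ defined DNA-repair lesions; compound exposure; growth vs vehicle controls → % inhibition.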

Setting [7] is: at 5.0 µM (retest, dose inferred, filed as 0.5).
[8] abbreviates: at 50.0 µM (retest, dose inferred, filed as 5.0).

The panel holds about 79,000 compounds, 15% with a hit somewhere; the sample as a whole holds those more often. Unmarked numbers belong to inactive results. Active and inactive are the calls of the source. No stated cut-off is given here; in the data, active means growth inhibition above about 70%; inactive means the rest.

With `CCN(CC)CCCCCCNc1cc(C)cc2cccnc12`, the growth inhibition in test [1] (setting [7]) is 7%; in test [1] (setting [8]) it was 59%; in test [1] (at 50.0 µM), 65.9%; in test [2] (setting [7]) it was 7%; in test [2] (setting [8]), 61%; in test [2] (at 50.0 µM), 19.9%. Besides, the growth inhibition was 20% in test [3] (setting [7]); 81% (active) in test [3] (setting [8]); 74% (active) in test [3] (at 50.0 µM); 9% in test [4] (setting [7]); 52% in test [4] (setting [8]); 72.8% (active) in test [4] (at 50.0 µM). The growth inhibition was 14% in test [5] (setting [7]); 76% (active) in test [5] (setting [8]); 18.9% in test [5] (at 50.0 µM); 10% in test [6] (setting [7]); 74% (active) in test [6] (setting [8]); 59.6% in test [6] (at 50.0 µM).

On to `O=[N+]([O-])c1ccc(O)c(C=Nc2ccccc2)c1`, for which the growth inhibition in test [1] (setting [7]) was -114%; in test [1] (setting [8]) it was 31%; in test [1] (at 50.0 µM), 74.3% (active); in test [2] (setting [7]), -50%; in test [2] (setting [8]), -21%; in test [2] (at 50.0 µM) it was 69.5%. The growth inhibition in test [3] (setting [7]) was -51%; in test [3] (setting [8]), 0%; in test [3] (at 50.0 µM), 64%; in test [4] (setting [7]) it was -57%; in test [4] (setting [8]), -6%; in test [4] (at 50.0 µM) it was 79.5% (active). The growth inhibition is -71% in test [5] (setting [7]); -41% in test [5] (setting [8]); 54.6% in test [5] (at 50.0 µM); -96% in test [6] (setting [7]); -16% in test [6] (setting [8]); 82.8% (active) in test [6] (at 50.0 µM).

For `BrCN(CBr)c1ccc2c(c1)Cc1cc(Br)ccc1-2`, the growth inhibition in test [1] (setting [7]) was 4%; in test [1] (setting [8]), -4%; in test [1] (at 50.0 µM), 70.4% (active); in test [2] (setting [7]), -3%; in test [2] (setting [8]), -4%; in test [2] (at 50.0 µM), 28.4%. Further, the growth inhibition in test [3] (setting [7]) was 1%; in test [3] (setting [8]) it was 1%; in test [3] (at 50.0 µM), 64.8%; in test [4] (setting [7]), 7%; in test [4] (setting [8]) it was 11%; in test [4] (at 50.0 µM), -1.35%. The growth inhibition in test [5] (setting [7]) is 1%; in test [5] (setting [8]), -2%; in test [5] (at 50.0 µM), 25.8%; in test [6] (setting [7]), 3%; in test [6] (setting [8]), -7%; in test [6] (at 50.0 µM) it was 74.3% (active).

For the compound `CC12C=CC(=O)C=C1CCC1C3CCC(O)(C(=O)CO)C3(C)CC(O)C12F` (stereo not given), the growth inhibition in test [1] (setting [7]) was 2%; in test [1] (setting [8]) it was 63%; in test [1] (at 50.0 µM) it was 11.4%; in test [2] (setting [7]), 4%; in test [2] (setting [8]) it was 65%; in test [2] (at 50.0 µM), 25.6%. Moreover, the growth inhibition was 3% in test [3] (setting [7]); 54% in test [3] (setting [8]); 7.65% in test [3] (at 50.0 µM); 6% in test [4] (setting [7]); 35% in test [4] (setting [8]); 72.8% (active) in test [4] (at 50.0 µM). The growth inhibition in test [5] (setting [7]) was 6%; in test [5] (setting [8]) it was 82% (active); in test [5] (at 50.0 µM), 0.6%; in test [6] (setting [7]), 4%; in test [6] (setting [8]), 79% (active); in test [6] (at 50.0 µM), 2.15%.

In the case of `COc1cc(C(c2cc3c(cc2O)OCO3)N2CCN(C(c3cc(OC)c(O)c(OC)c3)c3cc4c(cc3O)OCO4)CC2)cc(OC)c1O` (stereo not given), the growth inhibition is -3% in test [1] (setting [7]); 7% in test [1] (setting [8]); 26.3% in test [1] (at 50.0 µM); 1% in test [2] (setting [7]); 16% in test [2] (setting [8]); 41% in test [2] (at 50.0 µM). Also, the growth inhibition is -2% in test [3] (setting [7]); 15% in test [3] (setting [8]); 43.6% in test [3] (at 50.0 µM); 0% in test [4] (setting [7]); -12% in test [4] (setting [8]); -36.5% in test [4] (at 50.0 µM). For the same compound, the growth inhibition is 1% in test [5] (setting [7]); 10% in test [5] (setting [8]); 33.8% in test [5] (at 50.0 µM); 0% in test [6] (setting [7]); 7% in test [6] (setting [8]); 51.2% in test [6] (at 50.0 µM).

On to `CCN(CC)CCO/N=C1\CC[C@H]2[C@@H]3CCc4cc(OC)ccc4[C@H]3CC[C@]12C`, for which the growth inhibition was 31% in test [1] (setting [7]); 99% (active) in test [1] (setting [8]); 89.1% (active) in test [1] (at 50.0 µM); 27% in test [2] (setting [7]); 98% (active) in test [2] (setting [8]); 92.2% (active) in test [2] (at 50.0 µM). For the same compound, the growth inhibition was 58% in test [3] (setting [7]); 98% (active) in test [3] (setting [8]); 91.3% (active) in test [3] (at 50.0 µM); 67% in test [4] (setting [7]); 98% (active) in test [4] (setting [8]); 89% (active) in test [4] (at 50.0 µM). For the same compound, the growth inhibition in test [5] (setting [7]) was 66%; in test [5] (setting [8]), 98% (active); in test [5] (at 50.0 µM), 90.7% (active); in test [6] (setting [7]) it was 34%; in test [6] (setting [8]), 99% (active); in test [6] (at 50.0 µM), 89.7% (active).

With `CC1OC(OP(=O)(OCc2ccccc2)OCc2ccccc2)C(OC(=O)c2ccccc2)C(OC(=O)c2ccccc2)C1I` (stereo not given), the growth inhibition in test [1] (setting [7]) was 50%; in test [1] (setting [8]) it was 93% (active); in test [1] (at 50.0 µM) it was 86.1% (active); in test [2] (setting [7]), 33%; in test [2] (setting [8]), 95% (active); in test [2] (at 50.0 µM), 90.6% (active). Further, the growth inhibition is 37% in test [3] (setting [7]); 96% (active) in test [3] (setting [8]); 90.1% (active) in test [3] (at 50.0 µM); 29% in test [4] (setting [7]); 95% (active) in test [4] (setting [8]); 88.5% (active) in test [4] (at 50.0 µM). For the same compound, the growth inhibition in test [5] (setting [7]) was 30%; in test [5] (setting [8]), 77% (active); in test [5] (at 50.0 µM), 88.9% (active); in test [6] (setting [7]), 55%; in test [6] (setting [8]), 93% (active); in test [6] (at 50.0 µM), 85% (active).

`CCc1ccc(/C=C/C(=O)C2CN(CC)CCC2(O)/C=C/c2ccc(CC)cc2)cc1` (stereo not given): the growth inhibition in test [1] (setting [7]) is 4%; in test [1] (setting [8]), 99% (active); in test [1] (at 50.0 µM), 91.5% (active); in test [2] (setting [7]), 2%; in test [2] (setting [8]) it was 99% (active); in test [2] (at 50.0 µM), 92.8% (active). Besides, the growth inhibition was 2% in test [3] (setting [7]); 99% (active) in test [3] (setting [8]); 92% (active) in test [3] (at 50.0 µM); 4% in test [4] (setting [7]); 99% (active) in test [4] (setting [8]); 89.8% (active) in test [4] (at 50.0 µM). Besides, the growth inhibition in test [5] (setting [7]) was 8%; in test [5] (setting [8]), 98% (active); in test [5] (at 50.0 µM) it was 91.2% (active); in test [6] (setting [7]), 13%; in test [6] (setting [8]) it was 99% (active); in test [6] (at 50.0 µM) it was 91.5% (active).

As for `CCOC(=O)/C(=C/c1ccccc1Br)P(=O)(OCC)OCC`, the growth inhibition in test [1] (setting [7]) was 7%; in test [1] (setting [8]) it was 39%; in test [1] (at 50.0 µM) it was 71.2% (active); in test [2] (setting [7]), -6%; in test [2] (setting [8]), 60%; in test [2] (at 50.0 µM), 35.8%. The growth inhibition in test [3] (setting [7]) is -12%; in test [3] (setting [8]), 38%; in test [3] (at 50.0 µM), 41.9%; in test [4] (setting [7]) it was 18%; in test [4] (setting [8]), 53%; in test [4] (at 50.0 µM) it was 33.5%. For the same compound, the growth inhibition in test [5] (setting [7]) was -2%; in test [5] (setting [8]), 85% (active); in test [5] (at 50.0 µM) it was 61.3%; in test [6] (setting [7]), -18%; in test [6] (setting [8]) it was 74% (active); in test [6] (at 50.0 µM) it was 30%.

For `CC1C(=O)C(Br)CC2C1(C)CCC1C2(C)CCC2(C)C3CC(C)(C)CCC3(C)CCC12C` (stereo not given), the growth inhibition in test [1] (setting [7]) is 6%; in test [1] (setting [8]) it was -1%; in test [1] (at 50.0 µM) it was 25.7%; in test [2] (setting [7]), 5%; in test [2] (setting [8]) it was 3%; in test [2] (at 50.0 µM) it was 6.25%. Besides, the growth inhibition in test [3] (setting [7]) is 8%; in test [3] (setting [8]), -13%; in test [3] (at 50.0 µM), 4.2%; in test [4] (setting [7]), 7%; in test [4] (setting [8]), 6%; in test [4] (at 50.0 µM) it was 64.5%. For the same compound, the growth inhibition is 6% in test [5] (setting [7]); 5% in test [5] (setting [8]); 85% (active) in test [5] (at 50.0 µM); -2% in test [6] (setting [7]); 0% in test [6] (setting [8]); 0.3% in test [6] (at 50.0 µM).
